± gives the standard deviation of the averaged measurements.
Columns and labels:
[1] = system: E18 rat cortical neuron-glia co-culture; assay: fiber score / MBP score (myelination specific beyond OL differentiation) (ratio); higher = more myelination-specific MBP alignment; conditions: treatment time: 8 days (DIV5-DIV13)
Outline: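 Fiber score divided by MBP score is the read-out; fiber score is continuous MBP fiber length per Olig2+ nucleus, and MBP score is thresholded MBP area × intensity per Olig2+ nucleus. Primary E18 rat cortical co-cultures were dissociated with papain and seeded at 20,000 cells/well on poly-d-lysine/laminin 96-well plates. Library compounds at 1 or 5 µM were given in myelination medium from DIV5 to DIV13, after which cells were fixed in 4 % paraformaldehyde, immunostained for MBP and Olig2 with DAPI, and imaged in four 10X fields per well in duplicate wells.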

[2] = system: E18 rat cortical neuron-glia co-culture; assay: myelination (MBP fiber length per Olig2+ nucleus), % of 1 µM DAPT response (DMSO = 0) (% of DAPT); higher = more myelination, active = 50 or more; conditions: treatment time: 8 days (DIV5-DIV13)
Outline: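 Four 10X fields in each of duplicate wells were analysed after cultures were fixed in 4 % paraformaldehyde and immunostained for MBP and Olig2, with DAPI as the nuclear counterstain. The cultures were papain-dissociated primary E18 rat cortical co-cultures at 20,000 cells/well on poly-d-lysine/laminin 96-well plates, dosed with library compounds at 1 or 5 µM in myelination medium from DIV5 to DIV13. The myelination readout was continuous straight MBP fiber length per Olig2+ nucleus, with 0.1 % DMSO set to 0 and a 1 µM positive control set to 100.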

In the case of `CCCN[C@H]1CCc2nc(N)sc2C1` [Pramipexole], the “fiber score / MBP score” value ([1]; 1 µM) is reported as 0.851 ± 0.02, the “fiber score / MBP score” value ([1]; 5 µM) is reported as 0.903 ± 0.21 and the myelination ([2]; 1 µM) is reported as -6.49 (inactive). For the same compound, the myelination ([2]; 5 µM) was -14.4 (inactive).

In the case of `C[C@H](N[C@@H](CCc1ccccc1)C(=O)O)C(=O)N1CCC[C@H]1C(=O)O` [Enalaprilat], the “fiber score / MBP score” value ([1]; 1 µM) is reported as 0.936, the “fiber score / MBP score” value ([1]; 5 µM) is reported as 0.731 and the myelination ([2]; 1 µM) is reported as -2.57 (inactive). The myelination ([2]; 5 µM) was -9.9 (inactive).

In the case of `O=C1NC(C(=O)O)CS1` (stereo not drawn) [2-oxothiazolidine-4-carboxylic acid], the “fiber score / MBP score” value ([1]; 1 µM) is reported as 0.704, the “fiber score / MBP score” value ([1]; 5 µM) is reported as 0.758 and the myelination ([2]; 1 µM) is reported as -34.3 (inactive). The myelination ([2]; 5 µM) was -59.9 (inactive).

In the case of `NC12CC3CC(CC(C3)C1)C2` [Amantadine], the “fiber score / MBP score” value ([1]; 1 µM) is reported as 0.736, the “fiber score / MBP score” value ([1]; 5 µM) is reported as 0.883 and the myelination ([2]; 1 µM) is reported as -4.46 (inactive). The myelination ([2]; 5 µM) was 0.678 (inactive).

`CN(C)c1nc(N(C)C)nc(N(C)C)n1` [Altretamine] was tested, and the “fiber score / MBP score” value ([1]; 1 µM) was 0.923, the “fiber score / MBP score” value ([1]; 5 µM) was 0.901 and the myelination ([2]; 1 µM) was -3.29 (inactive). The myelination ([2]; 5 µM) was -4.16 (inactive).

For `OCc1cccnc1` [Nicotinyl Alcohol], the “fiber score / MBP score” value ([1]; 1 µM) was 0.641, the “fiber score / MBP score” value ([1]; 5 µM) was 0.687 and the myelination ([2]; 1 µM) was -10.3 (inactive). The myelination ([2]; 5 µM) was -10.1 (inactive).

For `NC(=O)c1ncn([C@@H]2O[C@H](CO)[C@@H](O)[C@H]2O)n1` [Ribavirin], the “fiber score / MBP score” value ([1]; 1 µM) was 1.17, the “fiber score / MBP score” value ([1]; 5 µM) was 1.03 and the myelination ([2]; 1 µM) was 3.44 (inactive). The myelination ([2]; 5 µM) was 4.23 (inactive).

`c1ccc2[nH]c(-c3cscn3)nc2c1` [Thiabendazole] was tested, and the “fiber score / MBP score” value ([1]; 1 µM) was 1.05, the “fiber score / MBP score” value ([1]; 5 µM) was 0.885 and the myelination ([2]; 1 µM) was 0.461 (inactive). For the same compound, the myelination ([2]; 5 µM) was -0.348 (inactive).

For `CC1(C)S[C@@H]2[C@H](/N=C/N3CCCCCC3)C(=O)N2[C@H]1C(=O)O` [Amdinocillin], the “fiber score / MBP score” value ([1]; 1 µM) was 0.728, the “fiber score / MBP score” value ([1]; 5 µM) was 0.866 and the myelination ([2]; 1 µM) was -21.5 (inactive). The myelination ([2]; 5 µM) was -5.42 (inactive).

With `O=C(CCNNC(=O)c1ccncc1)NCc1ccccc1` [Nialamide] the “fiber score / MBP score” value ([1]; 1 µM) was 0.859, the “fiber score / MBP score” value ([1]; 5 µM) was 0.524 and the myelination ([2]; 1 µM) was -5.76 (inactive). The myelination ([2]; 5 µM) was -19 (inactive).

With `C[C@]12CCC(=O)C=C1CC[C@@H]1[C@@H]2C(=O)C[C@@]2(C)[C@H]1CC[C@]2(O)C(=O)CO` [Cortisone] the “fiber score / MBP score” value ([1]; 1 µM) was 0.752, the “fiber score / MBP score” value ([1]; 5 µM) was 0.764 and the myelination ([2]; 1 µM) was -12.4 (inactive). The myelination ([2]; 5 µM) was -10.5 (inactive).

`Cc1c(O)c(=O)ccn1C` [Deferiprone] was tested, and the “fiber score / MBP score” value ([1]; 1 µM) was 0.908, the “fiber score / MBP score” value ([1]; 5 µM) was 0.731 and the myelination ([2]; 1 µM) was -11.3 (inactive). The myelination ([2]; 5 µM) was -23.2 (inactive).

From the supplement of paper PMC4840960
